The full list was thinned out, with hits kept by preference.
ST2 inh: blocks human ST2 binding to IL-33 | hit rate 2.3% among 78,000 | AlphaLISA ST2-Fc/biotin-IL-33 interaction, 1 h | inhibition, % for hits at 17 µM; in the data active = inhibition above about 30%
Target sequence (Q01638 whole entry, looked up): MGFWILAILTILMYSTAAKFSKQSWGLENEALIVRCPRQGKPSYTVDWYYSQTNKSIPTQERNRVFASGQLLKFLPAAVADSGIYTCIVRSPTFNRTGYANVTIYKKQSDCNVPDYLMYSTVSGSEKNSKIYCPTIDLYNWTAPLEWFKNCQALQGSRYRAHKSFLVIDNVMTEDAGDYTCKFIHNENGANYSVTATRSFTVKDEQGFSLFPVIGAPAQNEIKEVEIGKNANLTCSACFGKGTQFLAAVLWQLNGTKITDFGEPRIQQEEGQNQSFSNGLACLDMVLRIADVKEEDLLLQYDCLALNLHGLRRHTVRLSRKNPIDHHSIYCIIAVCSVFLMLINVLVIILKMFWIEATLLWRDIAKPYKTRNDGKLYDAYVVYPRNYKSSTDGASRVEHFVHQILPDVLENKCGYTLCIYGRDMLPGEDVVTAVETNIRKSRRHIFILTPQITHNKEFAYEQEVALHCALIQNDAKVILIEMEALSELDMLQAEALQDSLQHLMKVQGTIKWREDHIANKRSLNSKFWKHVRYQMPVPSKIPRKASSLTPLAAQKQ
Numbers stand for hits; i = inactive.

SMILES	ST2 inh
O=[N+]([O-])c1ccc(S(=O)(=O)N2CCN(c3ccccc3)CC2)cc1	i
Cc1ccccc1SCC(=O)N1CCCC2(CN(C)C(=O)O2)C1 (stereo not drawn)	i
CCOc1ccccc1Nc1ncnc2c1cnn2-c1cccc(C)c1	i
Cc1ccc(S(=O)(=O)N2CCN(c3ccccc3)CC2)cc1	i
Cc1cc(S(=O)(=O)N=C2C=CC(=O)c3ccccc32)ccc1Cl	42%
COc1ccc(/C=C/C#N)cc1	i
NC(=O)CN1CCCC(N2CCN(c3cccc(C(F)(F)F)c3)CC2)C1 (stereo not drawn)	i
CCOc1ccc(-c2nc3s/c(=C\c4ccc(OC)cc4OC)c(=O)n3n2)cc1	i
NC(=O)c1cn(CC(=O)N2CCOC(C(F)(F)F)C2)c2ccccc12 (stereo not drawn)	i
COc1ccccc1N1CCN(C(=O)c2cc(OC)c(OC)c(OC)c2)CC1	i
O=[N+]([O-])c1ccc(Nc2nc(N3CCOCC3)nc(N3CCOCC3)n2)cc1	i
COc1ccc(NC2CC(=O)N(c3cccc(Cl)c3)C2=O)cc1 (stereo not drawn)	i
COc1ccc(NC(=O)Nc2ccc(I)cc2)cc1	i
COc1cc(C2C(C#N)=C(N)Oc3n[nH]c(-c4ccccc4)c32)ccc1O (stereo not drawn)	i
O=C(c1coc(CN2CCN(C/C=C/c3ccccc3)CC2)n1)N1C[C@H]2CC[C@@H]1C2	i
COc1ccc(-c2csc(=Nc3ccccc3)n2CCO)cc1F	48.0%
COC(=O)Oc1ccc2c(=O)c(Oc3ccc(C)cc3)coc2c1	30%
Cc1ccccc1OCC(=O)Nc1ncc(Cc2ccc(Br)cc2)s1	i
COc1cccc(C2CCN2C(=O)CC(=O)Nc2ccc(C)cc2)c1 (stereo not drawn)	31%
Cc1cc(S(=O)(=O)n2nnc3cc(Cl)ccc32)ccc1Cl	i
Cc1ccccc1Cn1c(NCCOCCO)nc2c1c(=O)n(C)c(=O)n2C	i
COc1ccc(C(=O)Nc2nnc(C(C)(C)C)s2)cc1[N+](=O)[O-]	i
O=[N+]([O-])c1ccc(S(=O)(=O)N2CCN(c3ccccn3)CC2)cc1	i
CCN(CC)c1ccc(C2C3=C(CC(C)(C)CC3=O)Nc3nc(SC)[nH]c(=O)c32)cc1 (stereo not drawn)	i
OCCN=c1scc(-c2ccc(Br)cc2)n1-c1ccccc1	39%
SMILES	ST2 inh
Cc1ccc(/C=C2/SC(N3CC(C)OC(C)C3)=NC2=O)o1 (stereo not drawn)	i
COc1cccc(C2CC(c3ccc(Br)cc3)=NN2C(=O)CCCC(=O)O)c1OC (stereo not drawn)	i
COc1ccc(/C=C(\C#N)c2nc(-c3ccc(C)cc3)cs2)cc1	60.0%
CC1=C(C(=O)Nc2ccc(C)cc2C)C(c2cccs2)n2nnnc2N1 (stereo not drawn)	i
Cc1ccc(NCCC(=O)c2ccc(C)o2)cc1	31%
O=[N+]([O-])c1cccc2ccc(Nc3ccccn3)nc12	31.0%
Cc1[nH]n(-c2ccccc2)c(=O)c1C=Nc1ccc([N+](=O)[O-])cc1Cl	i
COc1cc(NC(=O)CSc2nnc(-c3ccco3)c(-c3ccco3)n2)cc(OC)c1	31%
COc1cc(C)nc(-c2ccccc2O)n1	i
O=C(CC(c1ccccc1)c1ccc2c(c1)OCO2)NCCc1ccco1 (stereo not drawn)	i
O=C(c1cnc(N2CCN(c3ccccn3)CC2)c2ccccc12)N1CCN(c2ccccn2)CC1	i
COc1ccccc1-c1cc(C(F)(F)F)nc(S(C)(=O)=O)n1	i
COc1ccccc1NS(=O)(=O)c1ccc(NC(C)=O)cc1	i
Cc1ccc(N2C(=O)C3C4C=CC(O4)C3C2=O)cc1[N+](=O)[O-] (stereo not drawn)	i
COc1ccc(-c2csc(/C(C#N)=C\c3ccc(OC)o3)n2)cc1	49%
Cc1ccc(Cl)cc1NC(=O)c1ccc([N+](=O)[O-])c(C)c1	i
CC(C)(C)C(=O)Nc1nc(-c2ccc(Br)cc2)cs1	i
COc1ccc(C2C3=C(CCCC3=O)NC3=C2C(=O)c2ccccc23)cc1 (stereo not drawn)	i
CN1CCC(N2CCN(Cc3cccc(OC4CCCC4)c3)CC2CCO)CC1 (stereo not drawn)	i
COc1cc(OC)c(N(C)C(=O)Cc2c(C(=O)O)[nH]c3ccccc23)cc1Cl	i
CCCN1C(=O)/C(=C2\SC(N)=NC2=O)c2cc(Br)ccc21	33%
CCS(=O)(=O)N1CCN(c2ccc([N+](=O)[O-])c(NCc3cccnc3)c2)CC1	i
CNCC(=O)N1CCCC(OCc2ccccn2)C1 (stereo not drawn)	i
COc1ccc(NC(=O)c2cccc(C(=O)Nc3ccc(OC)cc3)c2)cc1	i
COc1ccc(C2CC(=O)C=C(Nc3ccccc3)C2)cc1 (stereo not drawn)	i
SMILES	ST2 inh
O=C(NCc1cn[nH]c1-c1cccs1)c1cnn2c1CCCC2	i
O=C(CSc1nc2c([nH]c3ccccc32)c(=O)n1-c1ccc(F)cc1)N1CCCCC1	i
Cn1ccc(CC(=O)NC2CC(C)(C)Cc3c2cnn3-c2cccc(F)c2)c1 (stereo not drawn)	i
CCC(C)c1ccccc1OCCCCN1CCCC1 (stereo not drawn)	i
COc1cc(NC(=O)c2ccc([N+](=O)[O-])c(C)c2)ccc1NC(=O)c1ccco1	i
COc1ccc(N=Cc2c(O)cc(C)c(Cl)c2C)cc1	43%
COc1cccc(NC(=O)NC2CC(=O)N(CC3CCCCC3)C2)c1 (stereo not drawn)	i
Cc1nccn1-c1ccccc1CNC(=O)CC1C(=O)NCCN1C(C)C (stereo not drawn)	i
COc1ccccc1CCc1nc(CC2CCN(C)CC2)no1	i
COc1cccc(/C=C2/C(=O)NN(c3ccc(C)c(Cl)c3)C2=O)c1OCC#N	i
O=C1NN(c2ccccc2)C(=O)/C1=C\c1cccc(Br)c1	i
C=CCSc1nnc2c(n1)OC(c1ccc(OC)cc1OC)N(C(C)=O)c1ccccc1-2 (stereo not drawn)	30%
Clc1ccccc1-c1nc2nnnn2c2ccc(Br)cc12	i
CN1CCCC2(CCN(c3ncccc3C(=O)O)C2)C1=O (stereo not drawn)	i
Cc1ccccc1OCCOc1ccc([N+](=O)[O-])cc1/C=C1\C(=O)NN(c2ccccc2)C1=O	35%
COc1cc(Br)c(/C=C2/C(=O)N(c3ccc(Cl)c(Cl)c3)N=C2C)cc1OC	i
Cc1ccc(S(=O)(=O)N2CCN(c3nc(C)cc(N4CCOCC4)n3)CC2)cc1	i
O=C(Nc1cccc(F)c1)N1CCN(c2ccc(F)cc2)CC1	i
CC(C)(C)N1C(=O)c2ccc(S(=O)(=O)c3ccc4c(c3)C(=O)N(C(C)(C)C)C4=O)cc2C1=O	30%
Cn1c(=O)c2c(nc(N3CCN(Cc4ccccc4)CC3)n2Cc2ccccc2Cl)n(C)c1=O	i
O=C1NC(=Nc2ccccc2)c2c1cccc2[N+](=O)[O-]	i
Cc1[nH]c2c(ccc3ccccc32)c(=O)c1CN(C)Cc1ccccc1	i
COc1ccc(N2CC3=C(C2=O)C(c2ccccc2)NC(=O)N3C)cc1 (stereo not drawn)	i
CCOc1ccc(-c2cc3cc(OC)c(OC)cc3c(CC)n2)cc1	i
CCn1c(CCNC(=O)C(C)(C)C)nc2ccccc21	i
CC(C)C(Cn1ccnc1)NC(=O)c1ccccc1N1CCOCC1 (stereo not drawn)	i
CCNC(=O)CC1SC(=Nc2ccc(OC)cc2)N(C)C1=O (stereo not drawn)	i
O=C(c1ccc2c(c1)N(Cc1ccc(Cl)cc1)C(=O)CS2)N1CCOCC1	i
Cc1ccc2c3c(c(N)c(=O)[nH]c13)-c1ccccc1C2=O	51%
